High-throughput results (PubChem)
TWEAK Fn14 block – TWEAK-Fn14 signaling inhibition; inhibition, % at 10 µM; AID 1159606; 360,000 tested, 2% active; TWEAK-stimulated Fn14 reporter cells, luciferase luminescence, 8 h; in the data active means inhibition above about 50%
LGR2 inh – blocks bursicon-induced cAMP signaling via Drosophila LGR2. inhibition, % at 9.99 µM. 380,000 tested, 0.35% active. AID 720647. HEK293 LGR2, CRE-luciferase, bursicon-stimulated, 4 h;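 active means drop in luminescence signal, shown as inhibition above about 50% in the replicate tests, limit read from the data, passing the limit was not always enough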;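 further: agonist challenge used bursicon conditioned medium at about half maximal strength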
TROY NFkB inh – blocks TROY-dependent signaling in reporter cells | AID 1347056 | inhibition, % at 10 µM | Q293 LMP1-TROYcd NF-kB luciferase reporter, 4 h | 360,000 tested, 0.98% active;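 active means compounds whose plate-normalised and pattern-corrected inhibition of the luciferase reporter signal at the single screening dose is 50% or more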
aDG glyco up – alpha-DG glycosylation activation | Pro5-aDG cells, alpha-DG glycosylation AlphaScreen (IIH6); 0% Pro5, 100% B10-LARGE cell signal | activation, % at 10 µM | 360,000 tested, 0.22% active;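 active means activation of at least 8% versus controls, or a plate z-score of at least 8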;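 further: Pro5 are CHO cells carrying HIG-tagged alpha-DG that lacks glycosylation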
LMP1 NFkB inh – Epstein-Barr LMP1 NF-kappaB reporter inhibition. LMP1-induced NF-kappaB luciferase reporter cells, luminescence. AID 504558. 350,000 tested, 0.69% active. inhibition, % at 12.5 µM; in the data active means inhibition above about 41%;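 further: 0% = neutral control wells and 100% = reference inhibitor control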
HSP90 refold inh – blocks HSP90-mediated luciferase refolding in reticulocyte lysate; Rabbit reticulocyte lysate, luciferase refolding luminescence, 3 h; inhibition, % at 5.6 µM; 290,000 tested, 0.91% active;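 active means inhibition above the screen-wide mean plus 3 SD, computed separately per campaign, cut at about 16% in these data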;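 further: 0% = DMSO wells and 100% = 60 µM geldanamycin wells; inhibitors lower the luminescence because luciferase stays unfolded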
* hit, by the source's call; · = no result given. Only some compounds are listed: those with a hit (about 2.6% of all), similar ones and a draw of the others.

SMILES	TWEAK Fn14 block	LGR2 inh	TROY NFkB inh	aDG glyco up	LMP1 NFkB inh	HSP90 refold inh
Cc1ccc(S(=O)(=O)Nc2ccc3c(c2)C(=O)N([C@H](C)CO)C[C@@H](C)[C@@H](CN(C)Cc2ccccc2)OCCCC[C@@H](C)O3)cc1	·	1	·	·	·	·
Cc1ccc(/C=N/NC(=O)c2ccncc2)cc1	3	-10	-10	0	2	-1
C[C@H]1CN([C@@H](C)CO)C(=O)c2cc(C#CC3CCCCC3)cnc2O[C@@H]1CN(C)S(=O)(=O)c1ccccc1	·	14	·	·	·	·
COc1ccc(N2CCN(c3nc(NCCc4ccc(OC)c(OC)c4)nc(OC)n3)CC2)cc1	38	·	57*	0	13	0
COC(=O)c1cccc(NC(=O)c2onc3c2CCCC3)c1	5	-76	-77	0	-1	12
COc1cccc(S(=O)(=O)NCc2ccc(C(=O)Nc3ccc(Cl)cc3)cc2)c1	41	1	36	0	15	2
O=C(CC1CC1)Nc1ccc2c(c1)[C@H]1C[C@H](CC(=O)NC3CCCCC3)O[C@@H](CO)[C@H]1O2	·	6	·	·	·	·
CC(C)NC(=O)N1[C@@H]2CN(C(=O)C3CCC3)c3ccccc3[C@@H]2[C@@H]1CO	·	15	·	·	·	·
COCC(=O)N1[C@H](CO)[C@H](c2ccccc2-c2cccc(OC)c2)[C@@H]1C#N	·	6	·	·	·	·
CC(C)CC(NC(=O)c1ccco1)C(=O)Nc1ccc2c(c1)OCCO2 (stereo not drawn)	76*	2	43	0	-10	5
O=C(Nc1cccc(-c2ccc(N3CCCCC3)nn2)c1)c1ccc(Br)o1	41	-21	34	0	-5	·
O=C(O)CCSc1nc2ccccc2s1	92*	-10	69*	0	11	12
Cc1cccc(-n2ncc3c(N4CCCC4)ncnc32)c1	57*	36	22	0	7	6
O=C(Nc1cccc(Cl)c1)N[C@H]1CC[C@@H](CCn2cc(Cc3ccccc3)nn2)O[C@H]1CO	·	21	·	·	·	·
CCCNC(=O)N1C[C@@H](C)[C@H](OC)CN(C)C(=O)c2ccc(NC(=O)C3CCC3)cc2OC[C@@H]1C	·	10	·	·	·	·
CC(=O)N1CCC(Nc2ccc(C)cc2)CC1	3	2	-8	0	-5	1
CCOc1ccccc1-n1nnnc1SCC(=O)NC(=O)Nc1ccc2c(c1)OCCO2	70*	·	25	1	2	2
C=CCn1c(SCc2csc(C)n2)nc2sc3c(c2c1=O)CCCC3	10	·	22	1	44*	3
O=C(CCc1nc(-c2ccccc2)no1)NCC1CCCO1 (stereo not drawn)	19	-28	27	0	74*	7
CCC(C(=O)NC(C)CCc1ccccc1)n1nc(C)n2c(cc3occc32)c1=O (stereo not drawn)	100*	·	7	2	-6	3
CCN(CC)S(=O)(=O)c1ccc(/C=C/C(=O)Nc2ccc(F)c(F)c2F)cc1	39	-15	7	0	24	-1
Cc1noc(C)c1NC(=O)N[C@@H]1CC[C@@H](CC(=O)N2CCCCC2)O[C@@H]1CO	·	-2	·	·	·	·
CCN(CC)c1ccc2cc(C(N)=O)c(=O)oc2c1	-21	-27	-58	0	-6	-4
Cc1cc(CC(C)C)n(-c2nc3ccccc3c(=O)n2OCC(=O)N(C)C)n1	6	·	44	0	-9	9
COc1ccc2c(c1)c(/C=N/Nc1nc3ccccc3[nH]1)c(C)n2C	88*	59*	54*	0	-4	6
SMILES	TWEAK Fn14 block	LGR2 inh	TROY NFkB inh	aDG glyco up	LMP1 NFkB inh	HSP90 refold inh
CN(C)CCNC(=O)c1ccc(Sc2ccc(Br)cc2)c([N+](=O)[O-])c1	-20	27	-19	3.6*	-11	1
Cc1ccc(/C=N/NC(=O)Cn2nnc(N)n2)cc1	12	-35	13	0	-9	4
CCN1/C(=C/c2ccc3ccccc3[n+]2CCCS(=O)(=O)[O-])C=Cc2cc(C)ccc21	-8	1	19	0	13	3
O=C(Nc1cccc(F)c1)N1CC(=O)N2[C@H](CO)[C@@H](c3ccc(C#CC4CC4)cc3)[C@@H]2C1	·	-1	·	·	·	·
CC1CCN(c2ccc(-c3cccc(NC(=O)c4ccco4)c3)nn2)CC1	53*	-26	22	0	18	·
Cn1c(=O)c(/C=C/c2ccccc2)nc2ccccc21	-6	-17	-46	0	-28	1
O=C(Nc1ccc2c(c1)[C@H]1C[C@H](CC(=O)N3CCc4ccccc4C3)O[C@@H](CO)[C@H]1O2)Nc1ccccc1F	·	7	·	·	·	·
COc1ccc2c3c([nH]c2c1)[C@H](CO)N(C(=O)Nc1ccc(F)cc1)CC31CCN(S(=O)(=O)c2cccc(F)c2)CC1	·	14	·	·	·	·
Cc1ccc(S(=O)(=O)N(C)C[C@@H]2Oc3ccc(NC(=O)c4ccncc4)cc3C(=O)N([C@@H](C)CO)C[C@H]2C)cc1	·	3	·	·	·	·
COc1cc(/C=N/Nc2ccc(C(=O)O)cc2)cc(OC)c1OC	-14	-20	-54	0	-14	11
Oc1ccc(/C=N/Nc2nc(-c3ccc(Cl)cc3)cc(C(F)(F)F)n2)cc1	79*	·	45	0	-2	5
COCC#Cc1ccc2c(c1)O[C@H](CN(C)C)[C@@H](C)CN([C@@H](C)CO)S2(=O)=O	·	-12	·	·	·	·
c1ccc(CNc2nc3ccccc3n3cnnc23)cc1	-10	-15	-17	0	-7	16*
CS(=O)(=O)c1ccc(C(=O)OCC(=O)NCc2cccs2)cc1[N+](=O)[O-]	92*	13	24	-1	-1	·
O=C(NCCCSc1ccccc1)c1cc(Cl)ccc1O	55*	3	37	2	-3	-6
COCCn1c(C)cc(C2=NNC(=NC3CC3)SC2)c1C	102*	94*	86*	0	84*	70*
c1ccc2c(C3=NNC(=NC4CCCCC4)SC3)c[nH]c2c1	-39	-50	-19	2	10	8
CCc1ccc(/C=C/c2c([N+](=O)[O-])c(=O)n(C)c(=O)n2C)cc1	65*	40	13	0	6	9
CCOC(=O)c1cc(-c2ccccc2)sc1NC(=O)C(C)C	-1	·	-3	0	8	0
CCOC(=O)C(=Cc1ccc(F)cc1)C(=O)OCC	·	·	·	·	·	1
C[C@H](CO)N1C[C@H](C)[C@H](CN(C)C(=O)Nc2ccc3c(c2)OCO3)OCCCC[C@H](C)Oc2ccc(NC(=O)C3CCCCC3)cc2C1=O	·	57*	·	·	·	·
Fc1cccc2sc(Nc3nnc(-c4ccccc4)o3)nc12	103*	·	-47	0	-4	-1
CO[C@@H]1CN(C)C(=O)c2cc(NC(=O)Nc3ccccc3Cl)ccc2OC[C@H](C)NC[C@@H]1C	·	0	·	·	·	·
